Source: PubChem BioAssay (several laboratories)
GAA850 FXN act = frataxin GAA850 promoter activation; HEK293 lucGAA850 FXN promoter luciferase reporter, 24 h; percent of 10 µM SAHA response; activation, % at 6 µM; 360,000 compounds, 0.56% hits; AID 540364;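 active means activation above the average of all compounds screened plus 3 SD, cutoff fixed separately per campaign, cut at about 7.5% in these data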
esBAF inh = blocks esBAF chromatin remodeling in mouse ES cells | 350,000 compounds, 2% hits | Bmi1-luciferase knock-in reporter, 24 h; 100% = twice the neutral-well signal | reporter increase, % at 12.5 µM; in the data active means activation above about 40%; inconclusive means no clear call, values can overlap the other calls;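 further: a rise in the Bmi1 reporter signal indicates esBAF inhibition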
MITF act = activators of MITF-driven TRPM1 promoter activity in SK-MEL-5 cells. activation, % at 12.5 µM. 300,000 compounds, 0.75% hits. SK-MEL-5 TRPM1-promoter luciferase, 24 h; % of positive control, neutral wells = 0. AID 588334;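 active means mean activation of at least 80% with every replicate also reaching 80%; inconclusive means mean reaches 80% but some replicate falls short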
Wnt act = activators of Wnt/beta-catenin signaling; Wnt/beta-catenin reporter cell assay, activator, plate reader; activation, % at 9.35 µM; 300,000 compounds, 1.2% hits; in the data active means activation above about 30%, passing the limit was not always enough; inconclusive means no clear call, values can overlap the other calls
Each line names hits and unclear results; the compound was inactive in the other large screens. An excerpt weighted towards active compounds, which were near 2.8% of everything screened.

O=C(NCc1ccccc1Cl)[C@@H]1[C@@H](CO)[C@@H]2Cn3c(cccc3=O)[C@@H]2N1C(=O)C1CCCC1	none (no result: GAA850 FXN act, MITF act, Wnt act)
COc1cccc(-c2noc(-c3ccc4c(c3)OCO4)n2)c1	Wnt act 42 (no result: esBAF inh)
C[C@H]1CN([C@@H](C)CO)S(=O)(=O)c2ccc(C#CC(C)(C)O)cc2O[C@@H]1CN(C)C(=O)C1CCCCC1	none (no result: GAA850 FXN act, MITF act, Wnt act)
COc1ccc(C(=O)c2sc(NC(C)C)nc2N)cc1OC	none (no result: MITF act)
C[C@@H]1CCCCO[C@H](CN(C)Cc2ccc(Cl)c(Cl)c2)[C@@H](C)CN([C@@H](C)CO)C(=O)c2cc(NS(C)(=O)=O)ccc2O1	none (no result: GAA850 FXN act, MITF act, Wnt act)
CC1(C)CC(=O)C(N=Nc2ccc(F)cc2)=C(O)C1	Wnt act 43.8 (no result: esBAF inh)
CCOc1cc(/C=C/c2nc3ccccc3c(=O)[nH]2)ccc1O	esBAF inh 71
Cc1c(C(=O)OCC(=O)N2C(C)CCCC2C)oc2ccccc12 (stereo unspecified)	esBAF inh 76
CCOC(=O)Nc1nc(C)c(C(=O)c2ccc(Cl)cc2)s1	none
CCN(CC)S(=O)(=O)c1ccc(C(=O)Nc2ccc(C(F)(F)F)n(C)c2=O)cc1	none
O=C(Nc1ccccc1)Nc1ccc2c(c1)CCC2	esBAF inh 49.2
CCOC(=O)N(C)C[C@H]1OCc2cn(nn2)CCCC(=O)N([C@H](C)CO)C[C@H]1C	none (no result: GAA850 FXN act, MITF act, Wnt act)
COc1cccc(NC(=O)N[C@@H]2CC[C@@H](CC(=O)NCc3ccncn3)O[C@@H]2CO)c1	none (no result: GAA850 FXN act, MITF act, Wnt act)
CCCCc1ccc(NC(=O)C2CCCO2)cc1 (stereo unspecified)	MITF act 105 (no result: Wnt act)
N#C/C(=C/c1ccc(N2CCCCC2)cc1)c1cccc(F)c1	esBAF inh 66, Wnt act 33
O=C(Cc1sc(Nc2ccccc2)nc1-c1ccccc1)NCc1ccccc1	esBAF inh 75.2
COc1ccc(CNC(=O)C[C@@H]2C[C@H]3c4cc(NS(C)(=O)=O)ccc4O[C@H]3[C@H](CO)O2)cc1	none (no result: GAA850 FXN act, MITF act, Wnt act)
COc1ccc(CNC(=O)N(C)C[C@H]2OCc3ccccc3-c3ccccc3C(=O)N([C@H](C)CO)C[C@H]2C)cc1	none (no result: GAA850 FXN act, MITF act, Wnt act)
CC1(C)CC(=O)C(N=Nc2ccc(OC(F)F)cc2)=C(O)C1	none (no result: esBAF inh)
COc1cccc(C(=O)/C=C2\Sc3ccccc3N2C)c1	esBAF inh 45
COc1ccc2cc(-c3nc4ccccc4n3C)c(=O)oc2c1	esBAF inh 87, MITF act 90
c1ccc(-c2csc(Nc3ccc4c(c3)OCCO4)n2)cc1	Wnt act 46
O=C(NC(=S)NCCc1ccccc1)c1ccccc1	esBAF inh 67
CCC(=O)N(C)C[C@@H]1[C@H](c2ccc(-c3ccccc3F)cc2)[C@H](CO)N1C(C)=O	none (no result: GAA850 FXN act, MITF act, Wnt act)
O=C(NCc1ccc(Cl)cc1)C(=O)c1cn(CC(=O)N2CCOCC2)c2ccccc12	none
CCCNC(=O)N1[C@H](C#N)[C@H](c2ccc(-c3cccnc3)cc2)[C@@H]1CO	none (no result: GAA850 FXN act, MITF act, Wnt act)
NC(=O)C1CCN(c2nc(-c3cccs3)cs2)CC1	esBAF inh 47, MITF act inconclusive (no result: Wnt act)
Cc1ccc(Nc2nc(N)nc(CC#N)n2)cc1	esBAF inh 69.5 (no result: Wnt act)
N/C(=N\OC(=O)C1CCCCC1)c1ccc(Br)cc1	esBAF inh 66 (no result: MITF act)
CO[C@H]1CN(C)C(=O)c2cc(NS(C)(=O)=O)ccc2OC[C@@H](C)N(C(=O)c2ccc3c(c2)OCO3)C[C@@H]1C	none (no result: GAA850 FXN act, MITF act, Wnt act)
CCOC(=O)c1ccc(NC(=O)CC2SCCNC2=O)cc1 (stereo unspecified)	Wnt act 41 (no result: MITF act)
CC(C)C#Cc1ccc2c(c1)O[C@@H](CN(C)S(C)(=O)=O)[C@H](C)CN([C@@H](C)CO)S2(=O)=O	none (no result: GAA850 FXN act, MITF act, Wnt act)
COC(=O)c1c(C)[nH]c(C(=O)OCc2ccc(F)cc2)c1C	esBAF inh 45.9, MITF act 114.1 (no result: Wnt act)
COc1ccc(/C(N)=N/OC(=O)c2ccc(C)c([N+](=O)[O-])c2)cc1	esBAF inh 70 (no result: Wnt act)
C[C@H]1CN([C@@H](C)CO)C(=O)c2cc(NS(=O)(=O)c3cccs3)ccc2O[C@@H]1CN(C)C(=O)Nc1ccc(C(F)(F)F)cc1	none (no result: GAA850 FXN act, MITF act, Wnt act)
Cn1c(CNc2ccccc2O)nc2ccccc21	esBAF inh 48
COc1ccc(C(=O)c2sc(Nc3ccccc3)nc2C)cc1	none
Cc1cccc(NC(=O)NC(=O)c2ccccc2)n1	Wnt act 37 (no result: esBAF inh)
O=C(COC(=O)C12CC3CC(CC(O)(C3)C1)C2)Nc1ccc(Br)cc1F	MITF act 129, Wnt act inconclusive
CC(=O)N1CCN(c2nc3ccc(Br)cc3s2)CC1	esBAF inh 54.2
CC(C)(C)c1ccc(NC(=S)NCc2cccs2)cc1	esBAF inh 44 (no result: Wnt act)
COc1ccc2nc(/N=C(\N)NC(=O)N3c4ccccc4Sc4ccccc43)nc(C)c2c1	none (no result: esBAF inh)
C[C@@H]1CN([C@@H](C)CO)C(=O)Cc2cc(NC(=O)Nc3ccccc3)ccc2O[C@@H]1CN(C)C(=O)Nc1ccc(C(F)(F)F)cc1	none (no result: GAA850 FXN act, MITF act, Wnt act)
C[C@@H]1CN([C@H](C)CO)C(=O)c2ccccc2-c2ccccc2CO[C@H]1CN(C)S(=O)(=O)c1ccccc1	none (no result: GAA850 FXN act, MITF act, Wnt act)
C/C(=N\NC(=O)c1ccc(Cl)cc1)c1cccs1	none
c1ccc2nc3c(nc2c1)[nH]c1ccccc13	Wnt act 93 (no result: esBAF inh)
C[C@H]1CN([C@@H](C)CO)C(=O)c2cccc(NC(=O)Nc3ccc4c(c3)OCO4)c2O[C@@H]1CN(C)S(=O)(=O)c1cccs1	esBAF inh 44 (no result: GAA850 FXN act, MITF act, Wnt act)
Cc1cccc(OCCCn2c(=O)sc3ccccc32)c1	esBAF inh 54 (no result: Wnt act)
CCOC(=O)c1sc(Nc2nc3ccc(OC)cc3s2)cc1C	none (no result: esBAF inh, Wnt act)
CCCc1cc(-c2n[nH]c(=S)n2-c2cccc(C)c2)cs1	esBAF inh 45
Cc1cc(NC(=O)c2ccccc2)sc1C	Wnt act 54.2
CCC(=O)N1C[C@@H](C)[C@@H](OC)CN(C)C(=O)c2cc(NC(=O)c3cnccn3)ccc2OC[C@H]1C	none (no result: GAA850 FXN act, MITF act, Wnt act)
N#C/C(=C/c1ccc(N2CCCCCC2)o1)c1ccc(Cl)cc1	none (no result: Wnt act)
Cc1ccc(NC(=O)c2noc3c2CCC3)cc1C	Wnt act 32.7 (no result: esBAF inh)
CCCCn1c(-c2ccoc2C)n[nH]c1=S	Wnt act 43.2 (no result: MITF act)
CCCn1nc2cc(C(=O)NCCc3ccc(C)cc3)ccc2c1OCC	none
N/C(=N\OC(=O)c1ccc2c(c1)OCO2)c1cccnc1	Wnt act 62.4 (no result: esBAF inh)
O=C(c1ccccc1)c1ccc(-c2ccc(O)cc2)cc1	esBAF inh 76, Wnt act 35
Cn1c(NCc2cccs2)nc2ccccc21	esBAF inh 50 (no result: Wnt act)
c1ccc(CSc2nnc(-c3c[nH]c4ccccc34)o2)cc1	esBAF inh 53
O=C(NOCc1ccccc1)OCc1ccccc1	esBAF inh 63, MITF act inconclusive
CCOc1ccc(OCc2ccc(C(=O)O)o2)cc1	none (no result: Wnt act)
